From PubChem BioAssay (NCI) come the findings set out here.

Where “and” joins values, the source holds several entries; their conditions need not be identical. Equal values may be shown once. Compounds without any hit were thinned out: in the full panel of roughly 83,000, 20% have a hit.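 Cells were grown in 96-well plates and exposed to the test compound at a single concentration for 48 hours; results are reported as percent growth, with values below 10 considered active.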 Calls of active or inactive are those of the source.

The test deals with MDA-MB-468 breast. Kind of test: NCI-60 one-dose screen, 48 h (100 = growth as untreated, 0 = no growth, -100 = all killed). Particulars: 10 µM unless noted.
Consider `Nc1ncn([C@@H]2O[C@H](CO)[C@@H](O)C2(F)F)c(=O)n1`, for which the growth is 71.4% (inactive).

`COc1ccc(-c2cc(-c3ccc(OC)cc3)c3sc(=O)[nH]c3n2)cc1`: the growth was 96.4% (inactive). The result for `N#CCNC(=O)c1ccc(-c2ccnc(Nc3ccc(N4CCOCC4)cc3)n2)cc1` reads 9.99% (active); that for `CCCNNC(=O)/C=C/c1ccc(CNCCc2c(C)[nH]c3ccccc23)cc1`, 32.8% [2.5 µM] (inactive); that for `CCN(CC)c1ccc(N=Nc2cc(Cl)ccc2Cl)c(NC(=O)CCC(=O)O)c1`, 107% (inactive). For the molecule `CSC(=S)N/N=C(\C)c1ccccn1`, the growth was -19.5% (active). Under `COc1ccc(/C(=C\c2ccc3c(c2)OCO3)C(=O)Nc2nc3ccccc3s2)cc1OC` stands 90.5% (inactive); under `CC1(C)OB(O)c2cc(-c3nc4ccc5[nH]ncc5c4c4c3CCCC4)ccc21`, 69.5% (inactive); under `Nc1cccc(-c2nc3sccn3c2-c2ccnc(NCCCNS(=O)(=O)c3ccc(C(F)(F)F)cc3)n2)c1`, 0.59% (active).

Consider `O=C1Nc2ccc(Br)cc2C1=O`, for which the growth was 109% (inactive).

Take `COc1cccc(NC(=O)Nc2ccc(Nc3ncnc4sc5c(c34)CCN(C(=O)CCl)C5)cc2)c1`: the growth was 117% (inactive). Under `O=C(CSc1nc2ccccc2[nH]1)NCc1ccccc1` stands 101% (inactive); under `Nc1ccc(-c2nnc(SCc3ccc(O)c4ncccc34)n2-c2ccccc2)cc1`, 9.01% (active); under `O=C(Nc1ccc(OS(=O)(=O)c2ccc(F)cc2)cc1)c1ccc(Cl)cc1`, 98% (inactive). On to `O=C(CCCCC(=O)N/N=C\c1ccccc1O)N/N=C\c1ccccc1O`, for which the growth was 22.4% (inactive). `CCCCCCCCCCCCCCCCCCOc1ccccc1CC(=O)OCC[N+]1(C)CCCC1`: the growth was -23.8% (active).

In the case of `O=S(=O)(Nc1cc(Sc2nc3ccccc3s2)c(O)c2ccccc12)c1ccc2ccccc2c1`, the growth is -0.0972% (active).

Turning to `CN(C)CN1CCN(c2ccc3nc(-c4ccc5nc(-c6ccc(C(F)(F)F)cc6)[nH]c5c4)[nH]c3c2)CC1`, the growth is 13.7% (inactive).

`O=C(C[C@]1(O)C(=O)Nc2ccc(Br)cc21)c1ccco1`: the growth is 109% (inactive). Under `C=C(C)[C@@H]1CC[C@]2(C(=O)O)CC[C@]3(C)[C@H](CC[C@@H]4[C@@]5(C)C[C@@H](CC#Cc6ccc(C(C)=O)s6)[C@H](O)C(C)(C)[C@@H]5CC[C@]43C)[C@@H]12` stands 63.4% (inactive).

Turning to `Cc1ccc(Cl)cc1NC(=O)c1sc2nc3c(cc2c1N)C(=O)CCC3`, the growth was 8.44% (active). In the case of `O=C(c1cc2ccccc2o1)c1nn(-c2ccccc2)/c(=N/N=Cc2cn(-c3ccccc3)nc2-c2cc3ccccc3oc2=O)s1`, the growth is 105% (inactive). As for `Cc1cc(NC(=O)c2cccc(C(F)(F)F)c2)ccc1-n1ccc2c(NC(=O)c3ccccc3)nccc21`, the growth was 111% (inactive).

Consider `O=C1Cc2cc(O)ccc2O1`, for which the growth was 103% (inactive). With `CC1(C)Cc2c(cn(Cc3ccccc3)c2-c2ccccc2)-c2oncc21`, the growth was 88.5% (inactive). The result for `NC1=NN(c2ccccc2)C(=O)/C1=C/c1ccc(Cl)cc1` reads 114% (inactive).

Turning to `CC(=O)c1ccc2c(c1)N(CCCN1CCN(CCO)CC1)c1ccccc1S2`, the growth was 92.3% (inactive) and -79% (active). With `CC(C)OCC(CCl)OC(=O)Nc1ccccc1` (stereo not given), the growth was 112% (inactive). Under `COc1ccc(-c2cc(-c3cccnc3)nc(S(=O)(=O)CC(=O)Nc3ccc(C)cc3)c2C#N)cc1OC` stands 96% (inactive); under `COc1cc(OC)cc(-c2cncn2-c2ccc(-c3nc4cc(OC)cc(OC)c4s3)cc2)c1`, 4% (active). The result for `Clc1ccc2c(NCCCCNc3nc(N4CCOCC4)nc4ccccc34)ccnc2c1` reads 24.9% (inactive); that for `C/C(=N\NC(=S)Nc1ccc(Br)cc1)c1cc2ccccc2oc1=O`, -23.5% (active); that for `CCc1nc(N)nc(N)c1C#CC(C)c1ccc(-c2ccncc2)cc1Cl` (stereo not given), 5.88% (active). As for `CC(CC(=O)c1ccccc1)c1ccccc1` (stereo not given), the growth is 96.5% (inactive). The result for `c1ccc2cc(C[n+]3ccn(Cc4ccc5ccccc5n4)c3)ccc2c1` reads -26.3% (active) and -3.7% (active). The result for `CCNC(=S)NN` reads 34.9% (inactive); that for `CN1C(=O)N(C)C2Nn3c(s/c(=C\c4ccccc4)c3=O)=NC21` (stereo not given), 95.4% (inactive). Under `COc1ccc(N2CCN(C(=O)CSc3ccc(-c4nc5cc(C)c(C)cc5[nH]4)cn3)CC2)cc1` stands 49.5% (inactive); under `CCCCCCCCCCCCCC1=NC(C)(C)CN1C(C)C`, -61.4% (active).

`Nc1n[nH]c2ccc([C@@H]3Nc4cc5c(cc4[C@H]4C6CCC(C6)[C@@H]34)C(=O)NC5)cc12` (stereo not given in full): the growth was -9.96% (active).
